Records with an inconclusive call do not appear. Activity calls are given as the source filed them. Unless noted, the call rests on the fitted dose curve; in most records, active means well fitted curve in the direction sought with a large enough effect; inconclusive means small, poorly fitted or top-dose-only effect, or another doubt; inactive means no such curve, though single readings can be large; an effect the other way counts as inactive or inconclusive.
How the values were obtained:
[1] = qHTS assay for measurement of the activity of small molecule inhibitors on Zika virus induced Caspase-3 activity in human iPSC derived neural progenitor cells (hNPCs) (AID 1224857); further: nearly all actives have a fitted effect of over 65% in size
Summary of the method: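 Quantitative HTS format: human iPSC neural progenitors, 1 h compound pretreatment, ZIKV 2 FFU/cell for 6 h at 37 C. Percent inhibition derived from luminescent caspase-3/7 signal between uninfected and infected controls.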

[2] = qHTS assay for measurement of the activity of small molecule inhibitors on Zika virus induced Caspase-3 activity in human astrocytoma cells (AID 1224859)
Summary of the method: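 Readout is luminescence from Caspase-Glo 3/7 added after a 6 h ZIKV infection (2 FFU/cell) of compound-pretreated (1 h) SNB-19 cells; data expressed as % inhibition versus uninfected and infected wells.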

[3] = target: Atrial natriuretic peptide receptor 1 (Homo sapiens) (UniProt P16066); test: Natriuretic polypeptide receptor (hNpr1) antagonism - Pilot screen (AID 1347049; calls by dose curve;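 further: agonist-evoked cGMP luminescence read 20 min after hNppA addition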; further: potency means the concentration at half of the fitted maximal effect)
Summary of the method: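 cGMP-sensor HEK293/hNpr1 cells, 1500/well, plated overnight at 37C. 2% GloSensor reagent, 2 h RT. Compound (23 nL pin transfer) 30 min RT, baseline luminescence pre-read. 0.1 nM hNppA, 20 min RT, post-read.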

[4] = target: Atrial natriuretic peptide receptor 2 (Homo sapiens) (UniProt P20594); test: Natriuretic polypeptide receptor (hNpr2) antagonism - Pilot subtype selectivity assay (AID 1347050; calls by dose curve; further: potency means the concentration at half of the fitted maximal effect)
Summary of the method: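 Luminescence from a genetically encoded cGMP luciferase biosensor in hNpr2-expressing HEK293 cells is read before and 20 min after adding 1 nM hNppC. Test compounds, in interplate 1:5 titrations, are added 30-50 min ahead of the agonist.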

[5] = NS1 protein of Zika virus - qHTS assay to identify small molecule inhibitors in human HEK 293 cells (AID 1347053); further: nearly all actives have a fitted effect of over 55% in size
Summary of the method: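 Compound-treated (1 h pre-infection) HEK 293 cells infected with ZIKV MR766, MOI = 0.5; after 24 h at 37 C, NS1 read by TR-FRET; data normalized to uninfected and infected controls.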

[6] = target: T1, Tyrosine-protein phosphatase non-receptor type substrate 1 (Homo sapiens) + Leukocyte surface antigen CD47 (Homo sapiens) (UniProt P78324+Q08722); test: CD47-SIRPalpha protein protein interaction - LANCE assay qHTS validation (AID 1347057; active means well fitted curve in the direction sought with a large enough effect in the signal ratio, with a control signal flat, not every such curve was filed as active; the % refers to the signal ratio; further: potency means the concentration at half of the fitted maximal effect)
Summary of the method: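 Inhibition of soluble CD47/SIRPalpha ectodomain association by titrated compounds, measured as 665/615 nm time-resolved FRET ratio after sequential 30 min room-temperature incubations.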

[7] = target: T1, Tyrosine-protein phosphatase non-receptor type substrate 1 (Homo sapiens) + Leukocyte surface antigen CD47 (Homo sapiens); test: CD47-SIRPalpha protein protein interaction - HTRF assay qHTS validation (AID 1347058; active means well fitted curve in the direction sought with a large enough effect in the signal ratio, not every such curve was filed as active; the % refers to the signal ratio)
Summary of the method: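 Soluble extracellular domains (6His-CD47, Avi-tag-biotinylated SIRPalpha) in PBS pH 7.4 with 0.05% IGEPAL CA-630. Compounds were preincubated 30 min at RT with CD47 and anti-His-Eu, then SIRPalpha and SAV-XL665 were added. TR-FRET 665/615 ratio.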

[8] = Natriuretic polypeptide receptor (hNpr1) antagonism - Pilot counterscreen GloSensor control cell line (AID 1347045; calls by dose curve; further: potency means the concentration at half of the fitted maximal effect)
Summary of the method: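 HEK293 cGMP-sensor cells; 2% GloSensor reagent 2 h RT; LOPAC compounds in 1:5 titrations 30-50 min; 50 uM SNP 20 min; luminescence pre-read and post-read.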

[9] = qHTS profiling of the MIPE4 collection as inhibitors of Plasmodium falciparum (3D7) proliferation (AID 743344; call rule not given here); conditions: P. falciparum 3D7 in erythrocytes, SYBR Green DNA fluorescence, 72 h; at 28.5 µM (top of the series)
Summary of the method: (§1)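 Parasite DNA was quantified by SYBR Green I fluorescence (ex 485, em 535 nm) after overnight lysis in saponin/Triton buffer at room temperature. Cultures at 0.3% parasitemia and 2.5% hematocrit were first exposed to compound for 72 h at 37 C; signals were normalised to artemisinin (0.29 uM) and vehicle wells.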

[10] = qHTS profiling of the MIPE4 collection as inhibitors of Plasmodium falciparum (DD2) proliferation (AID 743345; call rule not given here); conditions: P. falciparum Dd2 in erythrocytes, SYBR Green DNA, 72 h; at 28.5 µM (top of the series)
Summary of the method: as §1

[11] = qHTS profiling of the MIPE4 collection as inhibitors of Plasmodium falciparum (DD2) proliferation (Rep 2) (AID 743346; call rule not given here); conditions: P. falciparum Dd2 in erythrocytes, SYBR Green DNA, 72 h; at 28.5 µM (top of the series)
Summary of the method: as §1

[12] = qHTS profiling of the MIPE4 collection as inhibitors of Plasmodium falciparum (HB3) proliferation (AID 743347; call rule not given here); conditions: P. falciparum HB3 in erythrocytes, SYBR Green DNA, 72 h; at 28.5 µM (top of the series)
Summary of the method: as §1

[13] = qHTS assay for cell viability of the p53RE-bla HCT-116 cell line (AID 743292); further: nearly all actives have a fitted effect of over 55% in size
Summary of the method: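 Luminescent ATP quantitation (CellTiter-Glo) served as the viability read-out; reagent was added after 16 h compound exposure at 37 C and read after 30 min at room temperature. Cells: p53RE-bla HCT-116, 4,000 per well.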

[14] = qHTS profiling for inhibitors of Plasmodium falciparum (3D7) proliferation (AID 743322; call rule not given here;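 further: infected erythrocytes exposed to compound for 72 h before lysis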); conditions: P. falciparum 3D7 proliferation; at 28.7 µM (top of the series)
Summary of the method: as §1

[15] = qHTS profiling for inhibitors of Plasmodium falciparum (DD2) proliferation (AID 743323; call rule not given here); conditions: lower = more inhibition; at 28.7 µM (top of the series)
Summary of the method: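 Parasite proliferation measured via DNA-dye fluorescence, as uninfected erythrocytes lack DNA. Cultures at 0.3% parasitemia and 2.5% hematocrit incubated 72 h with compound; signal scaled between vehicle and 0.29 uM artemisinin wells.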

T1 sequence (P78324 whole entry, looked up, the tested form may be a part): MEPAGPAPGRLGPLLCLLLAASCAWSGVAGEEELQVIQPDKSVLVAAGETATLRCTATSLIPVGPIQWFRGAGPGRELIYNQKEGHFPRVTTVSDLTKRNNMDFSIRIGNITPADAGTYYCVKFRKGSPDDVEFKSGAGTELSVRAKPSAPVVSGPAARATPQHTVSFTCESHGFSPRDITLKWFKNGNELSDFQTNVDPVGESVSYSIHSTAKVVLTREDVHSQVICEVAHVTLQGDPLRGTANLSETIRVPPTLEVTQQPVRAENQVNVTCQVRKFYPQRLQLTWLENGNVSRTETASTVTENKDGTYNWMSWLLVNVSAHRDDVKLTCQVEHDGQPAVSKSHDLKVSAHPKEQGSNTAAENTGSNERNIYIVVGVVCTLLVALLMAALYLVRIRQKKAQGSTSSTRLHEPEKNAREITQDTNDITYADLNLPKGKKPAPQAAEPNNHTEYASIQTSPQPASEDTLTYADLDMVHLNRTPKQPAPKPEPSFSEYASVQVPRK
T1 sequence (Q08722 whole entry, looked up, the tested form may be a part): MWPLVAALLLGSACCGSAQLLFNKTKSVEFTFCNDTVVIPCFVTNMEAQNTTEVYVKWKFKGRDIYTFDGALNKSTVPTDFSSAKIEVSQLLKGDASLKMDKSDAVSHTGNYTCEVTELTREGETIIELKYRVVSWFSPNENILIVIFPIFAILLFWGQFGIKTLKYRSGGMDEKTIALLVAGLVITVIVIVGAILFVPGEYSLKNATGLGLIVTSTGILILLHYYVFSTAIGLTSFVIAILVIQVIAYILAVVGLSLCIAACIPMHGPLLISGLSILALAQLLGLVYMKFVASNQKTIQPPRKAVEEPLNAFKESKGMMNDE
Chain of Atrial natriuretic peptide receptor 2 (Homo sapiens) (P20594 whole entry, looked up): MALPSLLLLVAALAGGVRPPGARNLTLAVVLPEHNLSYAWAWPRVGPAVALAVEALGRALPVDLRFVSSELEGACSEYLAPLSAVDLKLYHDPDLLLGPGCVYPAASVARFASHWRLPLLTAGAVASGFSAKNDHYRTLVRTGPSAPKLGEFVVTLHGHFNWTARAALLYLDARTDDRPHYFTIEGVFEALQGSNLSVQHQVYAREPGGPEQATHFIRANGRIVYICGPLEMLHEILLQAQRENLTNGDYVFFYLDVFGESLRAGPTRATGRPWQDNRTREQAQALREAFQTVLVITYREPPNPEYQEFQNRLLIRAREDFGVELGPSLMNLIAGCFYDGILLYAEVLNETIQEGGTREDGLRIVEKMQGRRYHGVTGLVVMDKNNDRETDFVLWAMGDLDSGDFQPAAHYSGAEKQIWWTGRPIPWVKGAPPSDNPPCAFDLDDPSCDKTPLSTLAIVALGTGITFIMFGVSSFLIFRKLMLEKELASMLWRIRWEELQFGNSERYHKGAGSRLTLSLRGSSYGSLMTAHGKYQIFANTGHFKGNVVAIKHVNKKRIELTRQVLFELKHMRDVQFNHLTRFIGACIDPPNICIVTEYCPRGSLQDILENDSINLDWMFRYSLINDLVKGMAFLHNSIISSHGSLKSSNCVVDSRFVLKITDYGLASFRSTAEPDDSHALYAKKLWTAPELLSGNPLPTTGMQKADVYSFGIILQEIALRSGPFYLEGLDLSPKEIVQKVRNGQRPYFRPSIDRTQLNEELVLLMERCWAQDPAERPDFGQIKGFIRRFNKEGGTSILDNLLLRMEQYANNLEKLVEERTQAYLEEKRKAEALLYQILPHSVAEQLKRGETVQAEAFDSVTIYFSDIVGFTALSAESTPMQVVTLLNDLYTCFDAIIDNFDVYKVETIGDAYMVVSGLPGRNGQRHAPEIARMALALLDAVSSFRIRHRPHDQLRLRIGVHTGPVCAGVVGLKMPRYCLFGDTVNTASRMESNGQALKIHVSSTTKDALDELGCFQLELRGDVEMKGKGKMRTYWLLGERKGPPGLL
Chain of Atrial natriuretic peptide receptor 1 (Homo sapiens) (P16066 whole entry, looked up): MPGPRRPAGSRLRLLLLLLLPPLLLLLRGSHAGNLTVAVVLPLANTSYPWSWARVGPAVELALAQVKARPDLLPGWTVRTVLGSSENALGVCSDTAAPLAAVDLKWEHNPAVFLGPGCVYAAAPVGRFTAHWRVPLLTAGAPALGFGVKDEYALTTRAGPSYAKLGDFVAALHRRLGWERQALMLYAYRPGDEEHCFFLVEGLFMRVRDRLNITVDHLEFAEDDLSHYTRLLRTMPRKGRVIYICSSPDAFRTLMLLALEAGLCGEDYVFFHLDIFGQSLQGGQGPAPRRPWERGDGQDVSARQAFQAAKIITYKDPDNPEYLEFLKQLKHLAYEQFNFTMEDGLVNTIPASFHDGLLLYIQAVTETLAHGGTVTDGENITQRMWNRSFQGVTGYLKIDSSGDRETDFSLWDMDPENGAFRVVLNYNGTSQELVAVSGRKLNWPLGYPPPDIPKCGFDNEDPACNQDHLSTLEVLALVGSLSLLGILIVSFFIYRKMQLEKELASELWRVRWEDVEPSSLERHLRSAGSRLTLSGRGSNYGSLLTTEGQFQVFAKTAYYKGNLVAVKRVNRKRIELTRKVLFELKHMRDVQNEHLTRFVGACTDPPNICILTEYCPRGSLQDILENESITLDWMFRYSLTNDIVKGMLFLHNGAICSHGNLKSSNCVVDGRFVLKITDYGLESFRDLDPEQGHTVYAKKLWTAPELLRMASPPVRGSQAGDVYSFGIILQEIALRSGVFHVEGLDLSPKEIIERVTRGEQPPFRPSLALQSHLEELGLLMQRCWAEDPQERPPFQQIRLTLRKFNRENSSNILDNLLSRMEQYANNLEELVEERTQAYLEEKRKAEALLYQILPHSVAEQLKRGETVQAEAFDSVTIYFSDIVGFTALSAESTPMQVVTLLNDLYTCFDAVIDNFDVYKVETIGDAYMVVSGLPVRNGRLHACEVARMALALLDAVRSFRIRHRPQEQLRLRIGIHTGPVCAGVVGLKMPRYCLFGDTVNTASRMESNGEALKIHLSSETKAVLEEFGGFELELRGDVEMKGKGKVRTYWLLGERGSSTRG

Nc1ccc(CCN2CCN(c3cccc(C(F)(F)F)c3)CC2)cc1
inactive: Potency [1] | outcome [2] | Potency [3] | Potency [4] | outcome [5] | Potency [6] | outcome [7]

N[C@@]1(C(=O)O)CC[C@@H](C(=O)O)C1
inactive: Potency [1] | outcome [2] | Potency [8] | Potency [4] | outcome [5] | Potency [6] | outcome [7]

c1ccc2c(c1)[I+]c1ccccc1-2
inactive: Potency [1] | outcome [2] | Potency [6] | outcome [7]
active: Potency [8] 4.14 µM | Potency [3] 3.01 µM | Potency [4] 0.927 µM

NC(=O)CI
inactive: Potency [1] | outcome [2] | Potency [8] | Potency [3] | Potency [4] | outcome [5] | outcome [7]

C[C@H](N)Cc1cccc(C(F)(F)F)c1
inactive: Potency [1] | outcome [2] | Potency [3] | outcome [5] | Potency [6] | outcome [7]

NCC(O)c1cc(O)c(O)cc1F (stereo not drawn)
inactive: Potency [1] | outcome [2] | Potency [8] | Potency [3] | Potency [4] | outcome [5] | Potency [6] | outcome [7]

Cc1cc([C@@H]2CCCN2C)on1
inactive: Potency [1] | outcome [2] | Potency [8] | Potency [3] | Potency [4] | outcome [5] | Potency [6] | outcome [7]

CCCCCCCCCCCCCC(=O)O[C@@H]1[C@@H](C)[C@@]2(O)[C@@H](C=C(CO)C[C@@]3(O)C(=O)C(C)=C[C@@H]23)C2C(C)(C)[C@@]21OC(C)=O (stereo partly drawn)
active: Potency [4] 0.0066 µM
inactive: Potency [1] | outcome [2] | Potency [8] | Potency [6] | outcome [7]

Oc1ccc2c3c1O[C@H]1c4[nH]c5ccccc5c4C[C@@]4(O)C(C2)N(CC2CC2)CCC314 (stereo partly drawn)
5.78%: parasite growth, % of DMSO control [9]
12.6%: parasite growth, % of control (lower = inhibition) [11]
inactive: Potency [1] | outcome [2] | Potency [3] | Potency [4] | outcome [5] | Potency [6] | outcome [7]
28.3%: parasite growth remaining, % of DMSO control (lower = more inhibition) [10]
5.24%: growth, % of control [12]

O=C1C=CC(=O)C=C1
inactive: Potency [13] | Potency [1] | outcome [2] | Potency [3] | Potency [4] | outcome [5] | Potency [6] | outcome [7]

C=CCN1C[C@@H](C)N([C@H](c2ccc(C(=O)N(CC)CC)cc2)c2cccc(OC)c2)C[C@@H]1C
inactive: Potency [1] | outcome [2] | Potency [3] | Potency [4] | Potency [6] | outcome [7]

C[C@@H]1O[C@@H](O[C@H]2C[C@@H](O)[C@]3(CO)[C@@H]4C(CC[C@]3(O)C2)[C@@]2(O)CC[C@H]([C@@H]3COC(=O)C3)[C@@]2(C)C[C@H]4O)[C@H](O)[C@H](O)[C@H]1O (stereo partly drawn)
inactive: Potency [1] | outcome [2] | Potency [8] | Potency [3] | Potency [4] | Potency [6] | outcome [7]

C[C@H](N)CN1CCc2ccc(Br)cc21
99.2%: remaining parasite growth % (stronger effect = lower value) [14]
24.2%: activity, percent of control [15]
inactive: Potency [1] | outcome [2] | Potency [8] | Potency [4] | outcome [5] | Potency [6]

CN1C2CCC1CC(OC(c1ccccc1)c1ccccc1N)C2 (stereo not drawn)
inactive: Potency [1] | outcome [2] | Potency [8] | Potency [3] | outcome [5] | Potency [6] | outcome [7]

C[N+]1(C)CCN(c2ccccc2)CC1
inactive: Potency [1] | outcome [2] | Potency [8] | Potency [3] | Potency [4] | outcome [5] | outcome [7]

CCCC[N+]1(C)C2CC(OC(=O)[C@H](CO)c3ccccc3)CC1C1OC12 (stereo partly drawn)
inactive: Potency [1] | outcome [2] | Potency [8] | Potency [3] | Potency [4] | outcome [5] | Potency [6] | outcome [7]

CP(=O)(O)C1=CCNCC1
inactive: Potency [1] | Potency [8] | Potency [3] | Potency [4] | outcome [5] | Potency [6] | outcome [7]

NCCc1ccc(S(=O)(=O)F)cc1
inactive: Potency [1] | Potency [8] | Potency [3] | Potency [4] | outcome [5] | Potency [6] | outcome [7]

CCCN1CCC[C@@H](c2cccc(O)c2)C1
inactive: Potency [1] | Potency [8] | Potency [3] | Potency [4] | outcome [5] | Potency [6] | outcome [7]

COC(=O)N1CCN(C(=O)Cc2ccc(Cl)c(Cl)c2)C(CN2CCCC2)C1 (stereo not drawn)
inactive: Potency [1] | Potency [3] | Potency [4] | outcome [5] | Potency [6] | outcome [7]

O=c1ccc2[nH]cc(C3=CCNCC3)c2[nH]1
inactive: Potency [1] | outcome [5] | Potency [6]

Ic1ccccc1CNC1C2CCN(CC2)C1C(c1ccccc1)c1ccccc1 (stereo not drawn)
active: Potency [8] 13.1 µM
inactive: Potency [1] | Potency [6] | outcome [7]

C[C@H]1C2Cc3ccc(O)cc3[C@@]1(C)CCN2CC1CC1
inactive: Potency [1] | outcome [5] | Potency [6] | outcome [7]

NC(Cc1cc(O)c(O)cc1O)C(=O)O (stereo not drawn)
active: Potency [6] 13.1 µM
inactive: Potency [1] | Potency [8] | Potency [3] | Potency [4] | outcome [5]

C[N+]1(C)C2CCC1CC(OC(=O)c1c[nH]c3ccccc13)C2 (stereo not drawn)
inactive: Potency [1] | Potency [8] | Potency [3] | Potency [4] | outcome [5] | outcome [7]

Oc1ccc2c3c1O[C@H]1c4oc5ccccc5c4C[C@@]4(O)C(C2)N(CC2CC2)CCC314 (stereo partly drawn)
inactive: Potency [1] | Potency [3] | Potency [4] | Potency [6] | outcome [7]

— PubChem BioAssay (NCATS)
